Records with an inconclusive call do not appear. Calls of active or inactive are those of the source. Unless noted, calls come from the whole dose curve; as a rule, active = well fitted curve in the direction sought with a large enough effect in the repeat runs; inconclusive = weak or mixed curves; inactive = no such curve, though single readings can be large; an effect the other way counts as inactive or inconclusive.
How the values were obtained:
[1] = molecular target: Retinoic acid receptor RXR-alpha (Homo sapiens) (UniProt P19793); assay: qHTS assay to identify small molecule agonists of the RXR signaling pathway (AID 1159527; calls by dose curve; note: nearly all actives have a fitted effect of over 35% in size; note: potency is the fitted concentration of half-maximal effect)
Procedure, shortened: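 Agonist-mode beta-lactamase reporter assay: HEK 293T RXR-alpha-UAS-bla cells treated 16 hr at 37 C with compounds, 9-cis retinoic acid as positive control. LiveBLAzer FRET substrate, 405 nm excitation, 460/530 nm emission.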

[2] = qHTS assay to identify small molecule agonists of the RXR signaling pathway - cell viability counter screen (AID 1159529); note: series mostly up to about 77 µM; nearly all actives have a fitted effect of over 50% in size
Procedure, shortened: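 CellTiter-Glo luminescence gave viability in the wells also read for beta-lactamase. Cells (RXR-alpha-UAS-bla HEK 293T, 2% charcoal-stripped FBS medium) had 5 hr plating, then 16 hr compound exposure at 37 C; tetraoctyl ammonium bromide served as positive control.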

[3] = qHTS assay to identify small molecule antagonists of the retinoid acid receptor (RAR) signaling pathway - cell viability counter screen (AID 1159551); note: nearly all actives have a fitted effect of over 35% in size
Procedure, shortened: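 Following overnight attachment, C3RL4 reporter cells received DMSO-dissolved compounds and then retinol (1 uM final). Six hours later at 37 C, ATP content was measured by CellTiter-Glo luminescence.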

[4] = qHTS assay to identify small molecule antagonists of the retinoic acid receptor (RAR) signaling pathway (AID 1159552; note: nearly all actives have a fitted effect of over 50% in size)
Procedure, shortened: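 Luminescent RARE reporter read-out in C3RL4 cells: 6 hr co-treatment at 37 C of test compounds with retinol at 1 uM final. Cells plated overnight beforehand; luciferase reagent incubated 30 min at room temperature before reading.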

[5] = qHTS assay to identify small molecule agonists of the retinoic acid receptor (RAR) signaling pathway (AID 1159553)
Procedure, shortened: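 Cell line C3RL4, RARE luciferase reporter. Treatment: compounds in DMSO, 6 hr, 37 C, 5% CO2, after overnight plating. Detection: luminescence, 30 min RT after reagent.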

[6] = molecular target: Luciferin 4-monooxygenase (Photinus pyralis) (UniProt P08659); assay: qHTS assay to identify small molecule inhibitors of firefly luciferase (AID 1224835); note: series mostly up to about 120 µM; nearly all actives have a fitted effect of over 25% in size
Procedure, shortened: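 Quantitative HTS format; KM concentrations of both substrates. Purified P. pyralis FLuc activity quantified from luminescence images.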

[7] = qHTS assay to identify small molecule agonists of the constitutive androstane receptor (CAR) signaling pathway - cell viability counter screen (AID 1224836); note: series mostly up to about 92 µM; nearly all actives have a fitted effect of over 45% in size
Procedure, shortened: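 Cell viability multiplexed with the CAR agonist screen: CellTiter-Fluor fluorescence after 23 hr at 37 C. HepG2-CYP2B6-hCAR cells got compounds at 15 concentrations with PK11195 at 0.75 uM final.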

[8] = qHTS assay to identify small molecule antagonists of the constitutive androstane receptor (CAR) signaling pathway - cell viability counter screen (AID 1224837); note: series mostly up to about 92 µM; nearly all actives have a fitted effect of over 45% in size
Procedure, shortened: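 Fluorescence from CellTiter-Fluor served as the viability signal. Human hepatoma HepG2 cells stably bearing hCAR and CYP2B6-2.2kb received compound plus CITCO (50 nM final) for 23 hr.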

[9] = molecular target: Nuclear receptor subfamily 1 group I member 3 (Homo sapiens) (UniProt Q14994); assay: qHTS assay to identify small molecule agonists of the constitutive androstane receptor (CAR) signaling pathway (AID 1224839);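 note: HepG2 cells stably carrying human CAR and a CYP2B6 luciferase reporter; series mostly up to about 92 µM; nearly all actives have a fitted effect of over 15% in size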
Procedure, shortened: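 Luminescent ONE-Glo read-out after 24 hr, 37 C exposure of double-stable HepG2-CYP2B6-hCAR reporter cells to a 15-point compound series, in the presence of 0.75 uM PK11195 (final).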

[10] = qHTS assay to identify small molecule antagonists of the estrogen related receptor signaling pathway with the pleiotropic PPARgamma coactivator (PGC) from Tox21 10K library - cell viability counter screen (AID 1224840; active = well fitted cell-killing curve with a large enough effect in the repeat runs, not every such curve was filed as active; note: nearly all actives have a fitted effect of over 40% in size)
Procedure, shortened: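 Compounds in DMSO, alongside positive and negative controls, were pinned onto PGC/ERR cells (2,000 per well). Exposure lasted 17.5 hours at 37 C, followed by a 30-minute CellTiter-Fluor incubation and fluorescence reading.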

[11] = molecular target: Thyrotropin receptor (Homo sapiens) (UniProt P16473); assay: qHTS assay to identify small molecule agonists of the thyroid stimulating hormone receptor (TSHR) signaling pathway (AID 1224843; calls by dose curve; note: nearly all actives have a fitted effect of over 45% in size)
Procedure, shortened: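 Cell line HEK293 with TSHR; density 800/well. Exposure 30 min RT. Readout HTRF cAMP (cAMP-d2/anti-cAMP-cryptate), 1 h RT before reading.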

[12] = qHTS assay to identify small molecule agonists of the hypoxia (HIF-1) signaling pathway - cell viability counter screen (AID 1224844; calls by dose curve; note: nearly all actives have a fitted effect of over 50% in size)
Procedure, shortened: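 Luminescent ATP content (CellTiter-Glo, 30 min, room temperature) served as the viability measure in HRE-bla ME-180 cells exposed to compounds for 17 hrs in low-serum medium (0.5% dialyzed FBS).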

[13] = qHTS assay to identify small molecule agonists of H2AX (AID 1224845; active = well fitted activation curve with a large enough effect in the signal ratio in the repeat runs, not every such curve was filed as active; the % refers to the signal ratio)
Procedure, shortened: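 Wild-type CHO-K1 cells plated overnight, then exposed 3 hr at 37C to compounds at 15 concentrations (0.76% DMSO). Lysed, then HTRF anti-pH2AX(S139)-cryptate/anti-H2AX-d2 detection after 24 hr at room temperature; emissions 665 and 620 nm.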

[14] = qHTS assay to identify small molecule agonists of the hypoxia (HIF-1) signaling pathway (AID 1224846; active = well fitted activation curve with a large enough effect in the signal ratio in the repeat runs, not every such curve was filed as active; the % refers to the signal ratio)
Procedure, shortened: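 Measured by blue/green FRET after loading CCF4-AM: beta-lactamase expressed from a hypoxia response element in ME-180 cells. Test agents were delivered in DMSO and left 17 hrs; cells had been plated 5 hrs earlier in low-serum (0.5% dialyzed FBS) medium.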

[15] = qHTS assay to identify small molecule agonists of H2AX - cell viability counter screen (AID 1224847; calls by dose curve; note: top concentration of the series differs between compounds; nearly all actives have a fitted effect of over 30% in size)
Procedure, shortened: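 Counter-screen for viability: CellTiter-Glo ATP luminescence read after 3 h compound treatment (15-point titration, 0.76% DMSO final) of CHO-K1 cells at 37C, with 30 min room-temperature reagent incubation.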

[16] = qHTS assay to identify small molecule antagonists of the estrogen related receptor (ERR) signaling pathway from Tox21 library - cell viability counter screen (AID 1224834); note: nearly all actives have a fitted effect of over 30% in size
Procedure, shortened: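 Viability readout (CellTiter-Fluor fluorescence, 30 min at 37 C) multiplexed with the ERR assay; cells treated 17.5 h at 37 C with compounds delivered in DMSO.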

[17] = molecular target: Nuclear receptor subfamily 1 group I member 3 (Homo sapiens) (UniProt Q14994); assay: qHTS assay to identify small molecule antagonists of the constitutive androstane receptor (CAR) signaling pathway (AID 1224838);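 note: HepG2 cells stably expressing hCAR with CYP2B6 luciferase reporter stimulated by CITCO; nearly all actives have a fitted effect of over 40% in size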
Procedure, shortened: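 Quantitative HTS in double-stable HepG2-CYP2B6-hCAR cells. After 4 h plating, cells get compound (15 concentrations) and CITCO at 50 nM final, incubate 24 h at 37 C, then ONE-Glo luminescence is read.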
% is set by controls: 0 for no effect and ±100 for the full control effect.

Sequence of Luciferin 4-monooxygenase (Photinus pyralis) (P08659 whole entry, looked up): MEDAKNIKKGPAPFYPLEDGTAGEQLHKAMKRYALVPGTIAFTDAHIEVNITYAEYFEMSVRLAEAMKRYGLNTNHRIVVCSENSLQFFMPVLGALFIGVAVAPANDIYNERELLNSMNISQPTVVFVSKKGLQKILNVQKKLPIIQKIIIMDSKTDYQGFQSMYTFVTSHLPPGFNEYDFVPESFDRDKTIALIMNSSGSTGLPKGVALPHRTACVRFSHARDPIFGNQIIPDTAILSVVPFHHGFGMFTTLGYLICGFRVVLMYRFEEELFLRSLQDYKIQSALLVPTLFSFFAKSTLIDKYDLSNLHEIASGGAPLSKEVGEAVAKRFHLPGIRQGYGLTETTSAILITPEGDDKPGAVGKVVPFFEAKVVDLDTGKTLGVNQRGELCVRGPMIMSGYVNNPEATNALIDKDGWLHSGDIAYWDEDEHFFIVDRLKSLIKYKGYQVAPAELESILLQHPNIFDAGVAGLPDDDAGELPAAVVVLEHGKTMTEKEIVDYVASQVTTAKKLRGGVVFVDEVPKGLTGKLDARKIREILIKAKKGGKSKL
Sequence of Nuclear receptor subfamily 1 group I member 3 (Homo sapiens) (Q14994 whole entry, looked up): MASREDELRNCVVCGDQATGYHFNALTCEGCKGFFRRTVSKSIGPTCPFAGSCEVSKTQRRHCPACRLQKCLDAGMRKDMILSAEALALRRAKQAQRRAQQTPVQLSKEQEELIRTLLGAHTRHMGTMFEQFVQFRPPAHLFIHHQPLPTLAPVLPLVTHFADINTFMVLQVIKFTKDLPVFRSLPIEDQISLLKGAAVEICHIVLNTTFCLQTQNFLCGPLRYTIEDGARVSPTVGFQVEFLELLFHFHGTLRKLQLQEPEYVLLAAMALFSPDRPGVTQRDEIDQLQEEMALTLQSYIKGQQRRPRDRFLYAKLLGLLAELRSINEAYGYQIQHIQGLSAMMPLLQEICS
Sequence of Retinoic acid receptor RXR-alpha (Homo sapiens) (P19793 whole entry, looked up): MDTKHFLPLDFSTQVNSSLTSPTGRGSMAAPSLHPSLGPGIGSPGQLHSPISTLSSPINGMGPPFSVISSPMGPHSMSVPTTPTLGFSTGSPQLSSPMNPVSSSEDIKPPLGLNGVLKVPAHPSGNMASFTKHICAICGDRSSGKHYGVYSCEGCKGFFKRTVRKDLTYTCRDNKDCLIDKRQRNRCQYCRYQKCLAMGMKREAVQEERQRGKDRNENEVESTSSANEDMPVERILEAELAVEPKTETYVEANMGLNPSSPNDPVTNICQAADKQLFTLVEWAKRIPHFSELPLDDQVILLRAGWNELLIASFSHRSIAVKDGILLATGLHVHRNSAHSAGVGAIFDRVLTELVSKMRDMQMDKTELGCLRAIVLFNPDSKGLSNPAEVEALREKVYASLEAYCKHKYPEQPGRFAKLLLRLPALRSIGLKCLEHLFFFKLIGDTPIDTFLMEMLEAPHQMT
Sequence of Thyrotropin receptor (Homo sapiens) (P16473 whole entry, looked up): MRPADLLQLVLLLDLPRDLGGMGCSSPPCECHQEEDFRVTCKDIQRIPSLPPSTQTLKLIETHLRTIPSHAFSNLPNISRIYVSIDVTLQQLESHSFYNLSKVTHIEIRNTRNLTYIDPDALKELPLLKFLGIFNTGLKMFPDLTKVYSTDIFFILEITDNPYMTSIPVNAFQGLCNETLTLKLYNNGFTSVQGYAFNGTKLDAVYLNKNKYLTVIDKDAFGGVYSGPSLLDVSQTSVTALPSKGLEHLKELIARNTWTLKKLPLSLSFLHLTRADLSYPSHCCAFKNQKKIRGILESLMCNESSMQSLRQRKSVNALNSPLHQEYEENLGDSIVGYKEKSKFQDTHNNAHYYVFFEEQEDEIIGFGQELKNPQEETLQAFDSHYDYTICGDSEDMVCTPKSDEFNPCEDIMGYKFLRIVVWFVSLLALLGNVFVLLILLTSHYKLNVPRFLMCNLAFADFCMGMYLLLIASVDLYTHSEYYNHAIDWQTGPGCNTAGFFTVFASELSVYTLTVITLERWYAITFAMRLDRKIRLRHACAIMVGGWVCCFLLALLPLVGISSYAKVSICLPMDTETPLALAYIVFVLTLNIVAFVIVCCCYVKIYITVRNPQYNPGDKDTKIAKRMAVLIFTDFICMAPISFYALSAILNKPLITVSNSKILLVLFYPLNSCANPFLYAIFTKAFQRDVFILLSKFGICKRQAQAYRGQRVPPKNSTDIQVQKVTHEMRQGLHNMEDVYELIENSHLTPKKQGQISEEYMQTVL

COC(=O)/C=C\C(=O)O
inactive: Potency [1] | outcome [2] | outcome [3] | outcome [4] | Potency [5] | Potency [6] | outcome [7] | outcome [8] | Potency [9] | outcome [10] | outcome [11] | outcome [12] | outcome [13] | outcome [14] | outcome [15]

CC(C)c1ccc(C=O)cc1
inactive: outcome [3] | outcome [4] | Potency [5] | outcome [16] | Potency [6] | outcome [7] | outcome [8] | Potency [17] | Potency [9] | outcome [10] | outcome [11] | outcome [12]
active: Potency [1] 43.6 µM

CC1(C)CC(OC(=O)CCCCCCCCC(=O)OC2CC(C)(C)NC(C)(C)C2)CC(C)(C)N1
inactive: activation [1] -1.61% [at 15.8 µM] | activity change, negative = cytotoxicity [2] -17.6% [at 15.8 µM] | activity change, negative = cytotoxicity [3] -0.597% [at 19 µM] | activity, negative = inhibition [4] 10.8% [at 19 µM] | Potency [5] | activity change, negative = inhibition [6] 0.839% [at 23.6 µM] | viability change, negative = cytotoxic [7] -0.169% [at 19 µM] | activity change, negative = cytotoxicity [8] -3.96% [at 19 µM] | activity, negative = inhibition [17] 7.36% [at 19 µM] | activation [9] -1.81% [at 19 µM] | viability change, negative = cytotoxic [10] -0.192% [at 19 µM] | activation [11] -8.72% [at 19 µM] | activation (H2AX phosphorylation) [13] 0.0652% [at 31.6 µM] | activation [14] -0.0727% [at 15.8 µM] | activity change, negative = cytotoxicity [15] -4.19% [at 31.6 µM]

Nc1nnnn1-c1ccccc1
inactive: Potency [1] | outcome [2] | outcome [3] | outcome [4] | Potency [5] | Potency [6] | outcome [7] | outcome [8] | Potency [17] | Potency [9] | outcome [10] | outcome [11] | outcome [12] | outcome [13] | outcome [14] | outcome [15]

N[C@@H](CSCCCO)C(=O)O
inactive: activation [1] 12.4% [at 15.8 µM] | activity change, negative = cytotoxicity [2] -0.377% [at 15.8 µM] | activity change, negative = cytotoxicity [3] 5.07% [at 19 µM] | activity, negative = inhibition [4] 1.93% [at 19 µM] | Potency [5] | activity change, negative = inhibition [6] -1.72% [at 23.6 µM] | viability change, negative = cytotoxic [7] 3.99% [at 19 µM] | activity change, negative = cytotoxicity [8] 10% [at 19 µM] | activity, negative = inhibition [17] 5.4% [at 19 µM] | activation [9] 0.0803% [at 19 µM] | viability change, negative = cytotoxic [10] -0.0206% [at 19 µM] | activation [11] 0.239% [at 19 µM] | activity change, negative = cytotoxicity [12] 0.058% [at 15.8 µM] | activation [14] -1.56% [at 15.8 µM]

CC/C(C)=N\O[Si](C)(O/N=C(\C)CC)O/N=C(\C)CC
inactive: Potency [1] | outcome [2] | outcome [3] | outcome [4] | Potency [5] | Potency [6] | outcome [7] | outcome [8] | Potency [17] | Potency [9] | outcome [10] | outcome [11] | outcome [12] | outcome [13] | outcome [15]

CCN1CCCC1CN (configuration not stated)
inactive: Potency [1] | outcome [3] | outcome [4] | Potency [5] | outcome [7] | outcome [8] | Potency [17] | Potency [9] | outcome [10] | outcome [11] | outcome [12] | outcome [13] | outcome [14] | outcome [15]

CC(C)Cn1cnc2c1c(=O)n(C)c(=O)n2C
inactive: Potency [1] | outcome [3] | outcome [4] | Potency [5] | outcome [16] | Potency [6] | outcome [7] | outcome [8] | Potency [17] | Potency [9] | outcome [10] | outcome [11] | outcome [12] | outcome [13] | outcome [15]

Cc1ccc(C(=O)O)cc1[N+](=O)[O-]
inactive: Potency [1] | outcome [3] | outcome [4] | Potency [5] | outcome [16] | Potency [6] | outcome [7] | outcome [8] | Potency [17] | Potency [9] | outcome [10] | outcome [11] | outcome [12] | outcome [13] | outcome [15]

Reference: PubChem BioAssay (Tox21)
